# Only some compounds are listed: those with a hit (about 4.1% of all), similar ones and a draw of the others.
# DAX1 inh-1: NR0B1 (DAX1) inhibition; AID 504766; HEK293 Gal4-DAX1 luciferase reporter, luminescence; 340,000 tested, 0.99% active; inhibition, % at 6.75 µM;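 active means inhibition above the mean over all tested compounds plus 3 SD, cut at about 4.2% in these data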;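 further: 0% = DAX1-transfected cells with DMSO and 100% = empty-vector control cells with DMSO; inhibition shows as a rise in luminescence from relieved DAX1 repression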
# Target sequence (P51843 207-470 limits assumed): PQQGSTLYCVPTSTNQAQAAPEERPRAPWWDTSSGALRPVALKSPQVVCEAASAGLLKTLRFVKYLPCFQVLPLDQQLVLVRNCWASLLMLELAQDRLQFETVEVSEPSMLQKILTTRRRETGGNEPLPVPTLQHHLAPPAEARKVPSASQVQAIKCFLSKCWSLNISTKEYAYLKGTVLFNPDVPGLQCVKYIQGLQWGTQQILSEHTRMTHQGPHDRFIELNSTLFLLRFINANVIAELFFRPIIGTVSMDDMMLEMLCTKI
# DAX1 inh-2: DAX1 (NR0B1) inhibition, primary screen; HEK293T StAR-luciferase reporter, SF-1/DAX-1 repression relief; 370,000 tested, 1.1% active; AID 652010; inhibition, % at 6.8 µM;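 active means inhibition above the mean over all tested compounds plus 3 SD, cut at about 3.6% in these data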;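 further: 0% = DAX-1 cells with DMSO and 100% = cells lacking DAX-1 with DMSO; higher inhibition means more luminescence from relief of DAX-1 repression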
# hgDAF-12 ag: hgDAF-12 agonism, primary luciferase screen | HEK293 GAL4-hgDAF12 UAS-luciferase reporter, agonist luminescence; normalized to butyrate control | activation, % at 6.8 µM | 370,000 tested, 1.8% active | AID 687014;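 active means activation above a cutoff set at the mean of all screened compounds plus 3 SD, cut at about 10% in these data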;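 further: 0% = DMSO wells and 100% = sodium butyrate wells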
# hcDAF12 agonist: H. contortus DAF-12 activation, primary screen. HEK293 hcDAF-12 lit1-tk-luc reporter, luminescence; 0% DMSO, 100% Δ7-dafachronic acid. activation, % at 6.8 µM. 370,000 tested, 1.4% active;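 active means activation above the mean of all tested compounds plus 3 SD, cut at about 5.5% in these data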;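 further: 100% = response to 3 µM Δ7-dafachronic acid high control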
# ssDAF12 agonist: activates DAF-12 receptor from parasite S. stercoralis | activation, % at 6.8 µM | 370,000 tested, 1% active | HEK293 ssDAF-12/GRIP1 lit1-tk-luc reporter, luminescence; % of 3 µM dafachronic acid response | AID 652126;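 active means activation above the mean over all tested compounds plus 3 SD, cut at about 0.9% in these data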;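 further: 0% = DMSO-only wells and 100% = 3 µM delta7-dafachronic acid wells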
# Starred values were filed as active, the others as inactive; nt = no result shown.
SMILES,DAX1 inh-1,DAX1 inh-2,hgDAF-12 ag,hcDAF12 agonist,ssDAF12 agonist
CC1CCN(S(=O)(=O)c2ccc(NC(=O)CCN3C(=O)C4CC=CCC4C3=O)cc2)CC1 (stereo unspecified),0,-2,2,0,-1
Cc1cccc(C(=O)Nc2nc3ccc(S(C)(=O)=O)cc3s2)c1,3,1,9,1,0
O=C(NN1C(=O)c2ccccc2NC1c1ccco1)c1ccc(Br)cc1 (stereo unspecified),0,0,-1,-1,0
CC(C)(C)OC(=O)NCCc1ccccc1/C=C/S(=O)(=O)NC1CCCC1,nt,-2,-2,-3,-2
CCCNC(=O)N[C@H]1CC[C@@H](CCn2cc(-c3cccc(F)c3)nn2)O[C@@H]1CO,nt,0,1,0,-1
COC(=O)N(C)C[C@@H]1OCc2ccccc2-c2c(n(C)c3ccccc23)C(=O)N([C@H](C)CO)C[C@@H]1C,1,3.8*,-3,0,-1
C[C@@]12C(=O)N(c3ccc(C(F)(F)F)cc3)C(=O)N1[C@@H]1c3ccccc3OC[C@@H]1[C@H]2c1ccccc1,1,nt,nt,nt,nt
Cc1ccc(C(=O)N2CCC[C@@H]2C(=O)N2CCC[C@H]2C(=O)NCc2ccccc2)cc1C,nt,-1,0,0,-1
COc1ccc(C=O)cc1-c1cc(C(C)=O)c2n(c1=O)CCC2,nt,0,1,-1,1.3*
O=[N+]([O-])c1cccc(OCCN2CCC(Cc3ccccc3)CC2)c1,5.8*,0,-1,0,-2
Cc1ccc2nc(SCC(=O)N3CCOCC3)[nH]c2c1,1,3,8,2,0
COc1ccccc1-c1nc(COc2ccc(Cl)cc2Cl)no1,4.6*,1,5,2,0
Nc1nc2c(C(=O)N3CCOCC3)nnn2c2ccccc12,6.2*,1,5,2,0
CN(C)c1ccc(/C=N\Nc2ccccn2)cc1,6.2*,2,9,4,0
Cc1ccc(OCCN2CCOCC2)cc1C,1,0,2,1,-1
COCCNC(=O)C1CCCN(C(=O)COc2ccc(Cl)cc2Cl)CC1 (stereo unspecified),nt,1,0,1,-1
COc1cccc(CNC(=O)CCNS(=O)(=O)c2cccc3nonc23)c1,1,0,-1,-2,-1
O=C(C(=O)N1CCC(CNS(=O)(=O)c2ccc(OC(F)(F)F)cc2)CC1)c1cc2ccccc2o1,nt,-1,0,-2,-1
CCOc1ccc(OCc2ccc(C(=O)N3CCCC3)o2)cc1,-1,0,3,2,-1
CC1(C)CC2CC(C)(CN2C(=O)COC(=O)c2cccnc2Cl)C1 (stereo unspecified),1,1,-1,-1,-1
Cc1cc2nc(-c3cccnc3SCC(=O)NC(C)C)[nH]c2cc1C,1,4.1*,10,4,0
CC(C)(C)OC(=O)N1CCC[C@@H]1C(=O)NCc1ccccc1,nt,-1,1,-1,0
CCOC(=O)C1=C(C)NC(=O)C(C(N)=O)C12CCCC2 (stereo unspecified),5.1*,1,-3,0,-1
O=C(NCc1ccc(Cl)cc1)C1C2C=CC3(CN(Cc4ccccc4)C(=O)C13)O2 (stereo unspecified),nt,-1,1,-2,-1
Cn1cc(NC(=O)OCc2ccc(Cl)cc2)c(C(F)(F)F)n1,1,3.7*,2,1,0
SMILES,DAX1 inh-1,DAX1 inh-2,hgDAF-12 ag,hcDAF12 agonist,ssDAF12 agonist
O=c1c(/C=N/Nc2ccccc2)c(Sc2nnnn2-c2ccccc2)nc2ccccn12,-2,0,12*,6.3*,0
O=C(Nc1ccccc1)Nc1nccs1,0,0,3,1,-1
Cc1cccc(NC(=O)N2CCC(N(C)CCC(C)C)CC2)c1,nt,0,-1,-2,-2
CCCOc1ccc(-c2nc(=S)[nH][nH]2)cc1,4.5*,2,6,3,-1
CCOC(=O)c1cnc(SCC#N)nc1N,6.9*,0,0,-2,0
COc1ccc2nc(NC(=O)CN3CCN(C)CC3)sc2c1,1,0,2,2,-1
Cc1cccc(N=NC(=S)NNc2cccc(C)c2)c1,2,3.7*,9,6.1*,0
O=C(Nc1ccsn1)c1ccc(Cl)cc1Cl,4.5*,0,12*,1,-1
CC(=N)c1c(O)cc(C)oc1=O,1,-1,1,1,-1
O=C(CN1C(=O)c2cccc3cccc1c23)Nc1ccc2c(c1)OCO2,4.4*,-1,3,-1,-2
CC1=CC(C)=Nc2ccccc2N1,1,3,11*,5.6*,2.1*
Cc1ccc(-c2cnn(-c3ccccc3)c2N)cc1,0,3,16*,5,0
O=C(O)c1cccnc1C(=O)N1CCc2c([nH]c3ccccc23)C1C(F)(F)F (stereo unspecified),nt,0,0,0,-1
O=C(Nc1ccc(Nc2ccccc2)cc1)c1ccccc1F,3,0,5,0,-1
CC1CCN(c2ccc(C(=O)O)cc2NS(=O)(=O)c2cccc3cccnc23)CC1,nt,0,0,0,-1
COc1cccc(CN2CC(C(=O)N3CCN(C(C)C)CC3)CCC2=O)c1 (stereo unspecified),4.6*,0,1,-1,-1
COc1ccc(CSc2nnc(SCC(=O)Nc3ccc(S(N)(=O)=O)cc3)s2)cc1,nt,0,1,-3,-1
COc1ccc(OC(=O)Nc2ccccc2)cc1,1,3.9*,6,3,0
c1ccc(COc2ncnc3c2ncn3CCCNCc2cccs2)cc1,1,2,2,0,-1
CCOCCCNC(=O)C(Cc1ccccc1)NS(=O)(=O)c1cccc2nsnc12 (stereo unspecified),4.5*,0,0,-1,-1
Cc1cc(C)cc(OCC(O)CN2CC(C)OC(C)C2)c1 (stereo unspecified),6.5*,1,-1,-1,0
O=[N+]([O-])/C=C/c1cc2ccccc2[nH]1,0,0,6,5.8*,0
CN(C)CCNc1nc2sc3c(c2c(=O)n1CCc1ccccc1)CCCCC3,7.0*,1,2,-1,-1
Cc1ccc(-n2c(Cc3cccs3)nnc2SCc2ccc(Br)cc2)cc1,nt,0,-2,-4,-1
CCOc1ccc(OCC)c(NC(=O)CCSCCc2ccccn2)c1,4.3*,0,0,0,-1
CCCC(=O)NNC(=O)c1ccoc1C,0,0,2,-1,-1
c1ccc(-c2nc3c4ccccc4ccn3c2CC2CCCCC2)cc1,nt,1,6,5.6*,1
COc1ccc2nc(NC(=S)NC(=O)c3ccco3)sc2c1,1,1,11*,3,0
